Rows were chosen to be rich in hits. Some 3.5% of all compounds tested hit in one or more screens of this group.
FBW7 activator: activators of human E3 ligase FBW7; Q969H0; AlphaScreen FBW7–phospho-cyclin E peptide binding, activator screen; normalized activity (activation), % at 26.1 µM; hit rate 0.13% among 650,000; AID 1259310; in the data active means normalized activity above about 1.9%;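 further: purified mutant Fbw7 with reduced substrate affinity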
TEAD-YAP block: TEAD-YAP interaction inhibition; inhibition, % at 9.12 µM; HEK-TIYL cells, TEAD-Gal4/YAP UAS-luciferase luminescence; hit rate 1.4% among 640,000; in the data active means inhibition above about 32%;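 further: 0% = median of test compound wells and 100% = reference inhibitor wells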
MITF inh: blocks human microphthalmia-associated transcription factor; O75030; AID 1259374; inhibition, % at 2.6 µM; AlphaScreen MITF homodimerization, bead proximity signal; hit rate 0.91% among 650,000; in the data active means inhibition above about 50%;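 further: 0% = vehicle wells with protein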
Target sequence (O75030 whole entry, looked up): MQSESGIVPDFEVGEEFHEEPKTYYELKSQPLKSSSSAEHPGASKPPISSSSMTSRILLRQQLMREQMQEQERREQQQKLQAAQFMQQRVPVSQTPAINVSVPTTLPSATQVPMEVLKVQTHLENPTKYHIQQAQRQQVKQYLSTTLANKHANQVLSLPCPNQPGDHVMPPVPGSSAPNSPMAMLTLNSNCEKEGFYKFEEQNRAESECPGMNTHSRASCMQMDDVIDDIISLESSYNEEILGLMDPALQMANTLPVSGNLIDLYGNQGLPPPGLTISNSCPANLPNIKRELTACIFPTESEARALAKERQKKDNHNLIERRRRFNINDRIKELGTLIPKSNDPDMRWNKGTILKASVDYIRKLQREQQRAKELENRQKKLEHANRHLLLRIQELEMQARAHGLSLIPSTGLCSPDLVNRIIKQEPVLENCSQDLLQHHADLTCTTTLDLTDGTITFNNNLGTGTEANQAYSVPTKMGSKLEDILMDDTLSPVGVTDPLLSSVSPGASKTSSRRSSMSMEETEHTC
GPR151 ag: activates the human receptor GPR151; Q8TDV0; PathHunter beta-arrestin GPR151 cells, luminescence; activation, % at 11.2 µM; hit rate 1% among 650,000; AID 1508602; in the data active means activation above about 4.9%;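 further: 0% = median of compound wells and 100% = cells with positive control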
* hit, by the source's call.

SMILES | FBW7 activator | TEAD-YAP block | MITF inh | GPR151 ag
COc1ccc(C2C(C(=O)Nc3ccc4c(c3)OCCO4)c3ccccc3C(=O)N2Cc2ccc(F)cc2)cc1 (stereo unspecified) | -1 | -3 | 4 | 1
CC1=NN(C(N)=S)C(=O)C1N=Nc1ccccc1O (stereo unspecified) | -3 | -16 | 58* | 0
CN(CCc1ccccn1)Cc1ccccc1C(F)(F)F | 0 | -2 | 35 | -1
CC1CCN(Cc2cc(Cl)c(O)c3ncccc23)CC1 | 0 | 85* | 98* | 1
Brc1ccc(NC2=NCCCCC2)cc1 | 0 | -10 | -2 | 0
CCOc1ccc(NC(=O)Cn2cc(C(=O)c3ccccc3)c(=O)c3cc(Cl)ccc32)cc1 | 2.7* | 3 | 6 | -1
Cc1ncn(-c2ccc(Nc3nccc(Nc4cccc(N5CCOCC5)c4)n3)cc2)n1 | -1 | 63* | 0 | 5
Cc1cc(NCCCN(C)C)n2c(nc3ccccc32)c1C#N | 0 | 50* | 14 | -1
Cc1c(NC(=O)C(C)OC(=O)c2ccc3c(c2)OCO3)c(=O)n(-c2ccccc2)n1C (stereo unspecified) | 0 | 6 | -8 | 2
O=C(NN1C(=O)c2cccc3c([N+](=O)[O-])ccc(c23)C1=O)c1ccc([N+](=O)[O-])cc1 | 2.6* | 8 | 17 | 0
COc1ccc(-c2csc(NC(=O)c3ccc(S(=O)(=O)N4CC(C)OC(C)C4)cc3)n2)c(OC)c1 (stereo unspecified) | 0 | 32* | -1 | 0
COc1ccc(CCn2c(C)c3c(=O)n(-c4nc5ccccc5s4)[nH]c3cc2=O)cc1 | 0 | 2 | 25 | 1
COc1cccc(C(=O)Nc2ccccc2C(=O)Nc2ccccc2OC)c1 | 0 | 43* | 0 | 1
CC(C)NC(=O)C1CCN(C(=O)N2CCOc3ccccc32)CC1 | 0 | -4 | 0 | -1
CC[n+]1ccc(/C=C2\C=CC=CN2C)cc1 | 0 | 3 | -7 | 0
COc1ccc(-c2cccc(C(=O)NCCOc3ccccc3)n2)cc1 | 8.0* | 17 | 3 | 1
O=C(Nc1ccncc1)c1cccs1 | 0 | -3 | 7 | -1
COc1ccc(C2CC(=O)C3=C(C2)NC(C)=C(C(=O)OC(C)C)C3c2cccc(Cl)c2)cc1OC (stereo unspecified) | 1 | 46* | 5 | 0
Cc1ccc(/C=C/c2ccc(N(C)C)cc2)[n+](C)c1 | -1 | 70* | 9 | 1
CCCNc1nnnc2c1cnn2-c1ccccc1 | 0 | -34 | 8 | 0
C/C(=C/c1ccccc1)C(=O)Nc1ccc2nc(N3CCCCC3)cc(C)c2c1 | 0 | 4 | 10 | -1
CCn1nc(C)cc1C(=O)NCCN1Cc2ccccc2OC(c2ccccc2F)C1 (stereo unspecified) | 0 | -7 | 1 | 0
CCOC(=O)c1cc2c(=O)n3ccccc3nc2n(C)c1=NC(=O)c1cccs1 | 0 | -4 | 9 | 2
COc1ccc2cc3c(N)nn(C(=O)c4cc(OC)c(OC)c(OC)c4)c3nc2c1 | 0 | 51* | 19 | 0
COc1cccc(NC(=O)N2CCC(CN3CCOCC3)CC2)c1 | 0 | 4 | 8 | 0
SMILES | FBW7 activator | TEAD-YAP block | MITF inh | GPR151 ag
CCOC(=O)c1c(-c2ccccc2)oc2ccc(NS(=O)(=O)c3ccc(OCC)cc3)cc12 | 0 | 57* | -22 | 0
COc1cc([N+](=O)[O-])cc2c1NC(c1ccc(C(=O)O)cc1)C1CC=CC21 (stereo unspecified) | 0 | 7 | 75* | -1
CC12CCCCC1C2C(=O)N/N=C\c1cc2c(cc1Br)OCO2 (stereo unspecified) | 0 | 8 | 15 | -1
N/C(=N\OC(=O)c1ccccc1Br)c1ccccn1 | 0 | 66* | 15 | -7
CC(C)NC(=O)c1cnc(N2CCN(c3ccccn3)CC2)c2ccccc12 | 0 | 11 | -7 | 1
Cc1ccc(S(=O)(=O)N2C(=O)CCC2c2nc(-c3ccccn3)no2)cc1 (stereo unspecified) | 0 | 39* | 5 | 0
O=C(CSc1nnc(-c2cccc([N+](=O)[O-])c2)n1-c1ccccc1)Nc1nccs1 | 0 | 44* | -8 | 0
c1ccc2[nH]c(CNc3ncnc4nc(N5CCN(Cc6ccc7c(c6)OCO7)CC5)[nH]c34)nc2c1 | 0 | 54* | 12 | 0
CCOC(=O)c1c(-c2ccccc2)oc2ccc(NS(=O)(=O)c3ccccc3)cc12 | 0 | 0 | -5 | 0
CCN(/C=N/c1sc2c(c1C#N)CC(C)(C)NC2(C)C)CC | 0 | -6 | 14 | 0
Cc1ccccc1NS(=O)(=O)c1ccc2ccccc2c1 | 0 | 3 | 12 | 0
c1ccc(-c2cn3c4c(sc3n2)CCCC4)cc1 | 0 | 85* | 4 | -7
Cc1ccc2c(ccc(/C=C/c3ccc(N(C)C)cc3)[n+]2C)c1 | 0 | 41* | 16 | 4
COc1ccc(-c2cc(C(F)(F)F)n3nc(C(=O)Nc4ccc5oc(-c6ccccc6)nc5c4)cc3n2)cc1 | 0 | -6 | 13 | 1
Cc1ccc(N=C(NN)c2ccc3ccccc3n2)cc1 | 0 | 92* | 37 | -1
CC1CN(Cc2cc(Cl)c3cccnc3c2O)CC(C)O1 (stereo unspecified) | 0 | 24 | 56* | -1
CCNc1nc(NCc2nc3ccccc3[nH]2)c2ncn(-c3ccccc3)c2n1 | 0 | -1 | 8 | 2
CN(C)c1cccc(C(=O)NCC2CCC3(CCN(C(=O)c4ccncc4)CC3)O2)c1 (stereo unspecified) | 0 | 0 | 11 | 0
CCc1ccc2oc(-c3ccc(NC(=O)COc4ccccc4[N+](=O)[O-])cc3)nc2c1 | 0 | -8 | -6 | 0
CCOc1ccc(N=C(NN)c2ccc3ccccc3n2)cc1 | 0 | 94* | 2 | 2
Cc1cccc(NCN2C(=O)c3ccc([N+](=O)[O-])cc3C2=O)c1 | 0 | -20 | 14 | -1
Cc1c(Cl)cccc1NC(=O)CC(C)S(=O)(=O)c1ccc2c(c1)SCC(=O)N2 (stereo unspecified) | 0 | 6 | 3 | 0
CC(=O)Nc1cccc(Oc2nnc(-c3ccc(C)cc3)c3ccccc23)c1 | 0 | 2 | -8 | 0
COc1ccc2nc(NC(=O)c3sc4ccccc4c3Cl)sc2c1 | 0 | -9 | -8 | 0
Oc1ccc(CCNc2nc(Nc3cnccn3)nc3c2ncn3-c2ccsc2)cc1 | 0 | 66* | 2 | -1
SMILES | FBW7 activator | TEAD-YAP block | MITF inh | GPR151 ag
Nc1ccc(-c2cnn3c(NCc4ccc5c(c4)OCO5)ccnc23)cc1 | 2.5* | -66 | 7 | -1
O=C(O)CCNC(=O)/C(=C/c1ccco1)NC(=O)c1ccccc1 | 0 | 1 | 9 | 0
COc1cccc(C(=O)COC(=O)c2cc3cccc(OC)c3oc2=O)c1 | 0 | -4 | -2 | 1
CCOc1ccc(NC(=O)c2c(Cl)ccc(Cl)c2OC)cc1 | 0 | 9 | 1 | -1
CCc1c(C)nc2ncnn2c1N1CCCC(C(=O)Nc2nnc(C)s2)C1 (stereo unspecified) | 0 | 48* | -1 | 1
O=C(NCCc1ccccc1)N1CCC(c2nnc(C3CC3)s2)CC1 | 2.6* | -11 | -7 | 2
COc1ccc(NS(=O)(=O)c2cc(Br)cc3c2N(C(C)=O)CC3)cc1 | 0 | 44* | 10 | 1
